Vaccinia Venus: qHTS for Stage-Specific Inhibitors of Vaccinia Orthopoxvirus: Venus Reporter Primary qHTS | Vaccinia virus Venus reporter expression, fluorescence | Potency, µM (highest dose often 36.5 µM), for the others: top-dose activity change, negative = inhibition, most hits filed as inhibitors | 330,000 compounds, 0.46% hits; calls by dose curve; tested in A549 cells; note: potency is the fitted concentration of half-maximal effect; nearly all actives have a fitted effect of over 30% in size
VACV mCherry inh: qHTS for Stage-Specific Inhibitors of Vaccinia Orthopoxvirus: mCherry Reporter Primary qHTS; 310,000 compounds, 0.63% hits; Potency, µM (titrated, usually from 36.5 µM), for the others: at the highest dose activity change, negative = inhibition, actives largely listed as inhibitors; Vaccinia virus mCherry reporter infection, fluorescence; calls by dose curve; tested in A549 cells; note: potency is the fitted concentration of half-maximal effect; nearly all actives have a fitted effect of over 35% in size
HCMV inh: qHTS Assay for inhibitors of the human cytomegalovirus (HCMV); HFF cells, HCMV-luciferase reporter, 72 h; hits give low values; activity change, negative = inhibition, % at 57.5 µM; 410,000 compounds, 4.5% hits; AID 1259415, 2018; in the data active = activity change below about -60%; inconclusive = no clear call, values can overlap the other calls; inactive = above about -39%
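Screen run at 2 compound doses on HFFs infected with reporter HCMV, MOI 1 PFU/cell. Luciferase activity from cell lysates at 72 h post infection gave inhibition relative to buffer-only and Salinomycin wells.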
HCV inh: qHTS Assay for Inhibitors of Hepatitis C Virus (HCV); Huh7.5.1 HCVcc-Cre infection, luciferase reporter, 44 h; Potency, µM (series often up to 41.8 µM), for inactives: at the highest dose activity change, negative = inhibition, usual class: inhibitors; 340,000 compounds, 3.4% hits; AID 651820, 2012; active = well fitted inhibition curve with a large enough effect; inconclusive = small, poorly fitted or top-dose-only effect, or another doubt; inactive = no such curve, though single readings can be large or run the other way; note: potency is the fitted concentration of half-maximal effect
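Compounds are dispensed onto cells plated 4 h earlier at 1,000 per well, with HCVcc-Cre virus (about 0.5 moi) added next. Following 44 h of culture, luminescent signal is measured for 15 sec after 15 min with substrate at room temperature.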
FMDV antiviral: High Throughput Screening for Foot and Mouth Disease Virus Antivirals. FMDV antiviral cell-based qHTS. Potency, µM (doses to about 57.9 µM), without a hit: top-dose activity change, negative = inhibition, actives largely listed as inhibitors. 410,000 compounds, 1.2% hits; calls by dose curve; tested in HEK293T cells; note: read-out not given here; potency is the fitted concentration of half-maximal effect; nearly all actives have a fitted effect of over 45% in size
An asterisk follows results filed as active; i = inactive; ? = inconclusive; nt = no result shown; ! = repeats disagree; [ ] = another dose, or the depositor's remark. In the library only some 7.3% were active in any assay of this set; here they are far more common. % is set by controls: 0 for no effect and ±100 for the full control effect.

SMILES	Vaccinia Venus	VACV mCherry inh	HCMV inh	HCV inh	FMDV antiviral
COc1ccc2cc(/C=C3\SC(=S)NC3=O)c(N3CCOCC3)nc2c1	-11%	-3%	-88*	?	28µM*
COc1ccccc1NC(=O)CSC1=NCCN1	-11%	i	?	?	0%
CCC(C(=O)NCCc1ccc(C)cc1)n1nc(C)c2c(C)n(-c3ccccc3)nc2c1=O (stereo unspecified)	nt	nt	?	-7%	-9%
COc1ccccc1CN1CC(C(=O)NCc2nc3ccccc3n2C)CCC1=O (stereo unspecified)	-14%	i	-64*	nt	-6%
Cc1cc(C)c(Cn2cnc3nc4c(cc3c2=O)CCCC4)c(C)c1	-18%	-18%	-18	nt	-10%
COc1ccc(-c2nc(SCC(=O)Nc3ccc4c(c3)OCCO4)c(-c3ccc(C)cc3)[nH]2)cc1OC	-29%	-25%	3	nt	-5%
COC(=O)[C@@H]1CCCN1C(=O)c1c(OC)cc(=O)n2c1CCN(Cc1ccc3nsnc3c1)CC2	-7%	-10%	nt	nt	-4%
Cc1cccc(-n2c(C)cc(C(=O)C(=O)Nc3ccccc3F)c2C)c1C	-6%	-8%	-67*	nt	0%
NNc1nc(-c2ccccc2)c2cc(Cl)ccc2n1	11%[7.34 µM]	-8%[7.34 µM]	-33	-4%	-11%
COc1ccc(C2=NN(CN3C(=O)C(=O)c4ccccc43)C(c3ccc(Br)cc3)C2)cc1 (stereo unspecified)	-5%	i	-20	10µM*	nt
O=C(O)c1cccc(NC2=C(Cl)C(=O)c3ccccc3C2=O)c1	nt	nt	-100*	?	?
O=C(CCn1cnc(-c2ccccc2)c1-c1ccccc1)N/N=C/c1ccc(O)cc1	nt	nt	?	-12%	?
COc1ccc(N=C2c3ccccc3-c3ccc([N+](=O)[O-])cc32)cc1	-13%	-14%	-9	-4%	-14%
CC(C)CCn1c(N2CCN(Cc3ccccc3)CC2)nc2c1c(=O)[nH]c(=O)n2C	nt	nt	nt	0%	nt
CCc1c(C)sc(NC(=O)CN2CCN(C(=O)c3ccco3)CC2)c1C(=O)OC	-18%	-8%	-15	11µM*	?
O=C(c1ccccc1)c1ccc2ccccc2c1	1%	i	-17	-5%	30%
O=C(/C=C/c1cccs1)Nc1ccc(Br)cn1	-29%	-21%	-66*	8%	41%
Cc1c(NC(=S)N/N=C/c2ccc(N(C)C)cc2)c(=O)n(-c2ccccc2)n1C	-19%	-7%	56	-9%	-8%
O=C(Nc1cccc(S(=O)(=O)C(F)F)c1)c1ccc(S(=O)(=O)N2CCCC2)cc1	?	0%	?	5µM*	-11%
Cc1ccc(OCCCn2c(C3CC(=O)N(c4cccc(Cl)c4)C3)nc3ccccc32)c(C)c1 (stereo unspecified)	-12%	2%	17	nt	-9%
CCc1nnc(NC(=O)C2CC(=O)N(CCc3ccccc3)C2)s1 (stereo unspecified)	nt	nt	114	-28%	13%
COc1cc(NC(=O)c2cccs2)c(OC)cc1NC(=O)Cc1ccccc1	-18%	-22%	-8	35µM*	-1%
CCS(=O)(=O)N1CC2(C1)CN(S(=O)(=O)c1cccc(OC)c1)[C@@H](CO)c1[nH]c3cc(OC)ccc3c12	nt	nt	-4	nt	nt
CCNc1ncc2nc(-c3cn(C)c4ccccc34)c(=O)n(Cc3ccc(F)cc3)c2n1	nt	nt	nt	nt	-5%
CC1CCCCC1NC(=S)Nc1ccc(SC(F)F)cc1 (stereo unspecified)	?	nt	-100*	11µM*	-9%
SMILES	Vaccinia Venus	VACV mCherry inh	HCMV inh	HCV inh	FMDV antiviral
COc1ccc(CN2CCC3(CC2)c2ccccc2[C@@H](NC(=O)c2ccsc2)[C@@H]3OC)cc1O	-10%	-16%	nt	nt	2%
CSc1nn(Cc2ccc(F)cc2)c(N)c1S(=O)(=O)c1ccc(Cl)cc1	-14%	-26%	?	nt	-14%
Cc1cnc(NC(=O)c2nn(C)cc2[N+](=O)[O-])s1	-29%	-19%	-99*	?	-13%
COCCN(CC(=O)NC1CCCCC1)C(=O)/C=C/C(=O)c1ccc(OC)cc1O	1%	1%	-112*	?	3.2µM*
CN(C)C(=O)c1ccc(-c2nc(NCc3ccccc3)c3ccccc3n2)cc1	2%	i	nt	nt	24%
Cc1ncc2c(c1CNS(=O)(=O)c1cccs1)CCN(C(=O)/C=C/c1cc(F)cc(F)c1)C2	-12%	-20%	nt	nt	-5%
COc1cc(/C=C/C(=O)c2ccc(O)cc2)ccc1OCC#N	13µM*	13µM*	-98*	?	28µM*
Cc1cnc2ccc(I)cc2c1/C=C/c1ccc(N(C)C)cc1	-19%	-25%	nt	nt	nt
CC(=O)N1CCc2c(sc(NC(=O)CSc3ccc(F)cc3)c2-c2nc3ccccc3s2)C1	-1%[7.34 µM]	-4%[7.34 µM]	-96*	nt	0%
Cc1noc(/C=C/N(C)C)c1S(=O)(=O)N1CCC(C(=O)O)CC1	2%	45%	-69*	17%	-15%
Cn1nc(C(=O)NC2CCC(O)CC2)c2ccccc2c1=O (stereo unspecified)	nt	nt	-65*	12%	-17%
CCN(CC)CCOC(=O)c1ccc(NC(=O)c2cc3cccc(OC)c3oc2=O)cc1	-10%	-9%	-22	nt	?
NC(=O)CC(NC(=O)c1ccc(Br)cc1)c1ccc(NCc2ccc(F)c(F)c2)c([N+](=O)[O-])c1 (stereo unspecified)	-21%	-19%	11	-11%	-19%
COc1ccc(/C=N/Nc2nc(Nc3ccccc3)nc(N3CCCCC3)n2)cc1OC	?	-23%	38	?	14%
Cc1ccc[n+](C(C)C(=O)c2ccc(-c3ccccc3)cc2)c1 (stereo unspecified)	-29%	-5%	-98*	-23%	-28%
CC(=O)C1=C(O)C(=O)N(c2ccc(F)cc2)C1c1ccc(C)cc1 (stereo unspecified)	1%	-4%	-69*	-2%	6%
COc1ccccc1CNc1ncnc2sc(C(=O)N3CCN(C)CC3)c(C)c12	-5%	-7%	nt	nt	3%
C[C@]12CCC(=O)C=C1C=CC1C2CC[C@]2(C)C(=O)CCC12 (stereo partly specified)	-16%	-13%	-70*	19%	-23%
FC(F)(F)c1nc(-c2ccncc2)ncc1-c1nnnn1-c1ccccc1	nt	nt	3	-13%	-13%
COc1ccc(C(=O)NCCc2nc3ccccc3[nH]2)cc1	2%	1%	?	nt	3%
CCN(CC(=O)Nc1cc(S(=O)(=O)N2CCOCC2)ccc1Cl)Cc1ccccc1	nt	nt	-30	7.9µM*	?
CCOc1ccc(/C=C/c2nc(C#N)c(NCc3ccccc3)o2)cc1	?	?	-93*	nt	?
CCOc1cc(CNCCN2CCOCC2)ccc1OCc1ccccc1Cl	-8%	-17%	-19	2.8µM*	-26%
COc1cc2ccccc2cc1C(=O)Nc1cccnc1	-26%	-30%	64	32µM*	63%
Cc1ccc(-c2nnc(SCC(=O)N3CCCc4ccccc43)o2)cc1	-2%	0%	-9	nt	8%
Brc1ccc(-c2nnc3c4ccccc4nc(N4CCOCC4)n23)cc1	-3%	0%	-22	33%	-10%
O=C1C(Cl)=C(Nc2ccccc2)C(=O)c2ccccc21	-1%	i	0	?	40µM*

Bioassay records from PubChem BioAssay.
